Reference: ChEMBL document CHEMBL3988442, “University of Dundee, Small-Polar-MMV Screening Library” (2021)

Columns and labels:
[1] = target: T1, Aspartate--tRNA(Asp/Asn) ligase (Mycobacterium tuberculosis (strain ATCC 25618 / H37Rv)) (UniProt P9WFW3); assay: Assay for Asp RNA synthetase-1 from Mycobacterium tuberculosis; assay type: functional; parameters: scale not given: direction of the effect not stated beside the values; details: 30 µM; also: in the data most compounds retested in dose-response had high values
T1 sequence (whole entry): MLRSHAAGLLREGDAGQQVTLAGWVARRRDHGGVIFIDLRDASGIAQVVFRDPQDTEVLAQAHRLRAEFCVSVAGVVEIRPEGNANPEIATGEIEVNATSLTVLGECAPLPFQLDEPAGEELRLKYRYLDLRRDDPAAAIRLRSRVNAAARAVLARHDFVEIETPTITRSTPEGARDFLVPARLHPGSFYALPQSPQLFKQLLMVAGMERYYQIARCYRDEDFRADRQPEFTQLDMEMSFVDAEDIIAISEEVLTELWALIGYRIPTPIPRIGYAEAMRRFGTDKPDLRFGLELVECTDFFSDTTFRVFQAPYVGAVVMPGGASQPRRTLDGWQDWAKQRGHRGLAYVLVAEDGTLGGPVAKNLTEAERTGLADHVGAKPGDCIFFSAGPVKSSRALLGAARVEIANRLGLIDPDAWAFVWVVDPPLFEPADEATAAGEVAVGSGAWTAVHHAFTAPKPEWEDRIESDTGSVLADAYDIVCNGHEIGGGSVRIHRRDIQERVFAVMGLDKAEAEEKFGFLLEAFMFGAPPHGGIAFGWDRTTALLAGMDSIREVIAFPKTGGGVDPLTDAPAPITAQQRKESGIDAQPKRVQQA

[2] = target: Shiga toxin 2 (Escherichia coli O157:H7) (UniProt P09385+P09386); assay: E. coli 0.157:H7 Shiga Toxin SOP - stx2 screening assay; assay type: functional; parameters: scale not given: direction of the effect not stated beside the values; details: 30 µM

SMILES | Percent Effect [1] [%] | Percent Effect [2] [%]
Cc1cccc(C2(CNC(=O)CCN3C(=O)CCC3=O)CCCC2)c1 | -4.05 | 9.87
COc1ccc(CC(=O)N2CCCC(n3cc(C)cn3)C2)cc1F (stereo unspecified) | -0.544 | 12.2
Cc1nc(C)n(CC2CCCN2CC(=O)Nc2cc(C(C)C)no2)n1 (stereo unspecified) | 3.17 | 27.8
O=C(Nc1ccccc1)c1nn(C2CCS(=O)(=O)C2)c2c1CCCC2 (stereo unspecified) | 0.629 | 4.6
c1cnnc(N2CCCC2CNc2nc3ccccc3o2)c1 (stereo unspecified) | -3.6 | -10.1
CC(c1cccnc1)N(C)Cc1csc(-c2ccccn2)n1 (stereo unspecified) | -4.49 | -14.1
O=C(NCC1CC1)[C@H]1C[C@H]2OCC[C@H]2N(CCc2ccccc2)C1 | 3.44 | 2.56
O=C(NCc1cc[nH]n1)NCC(c1ccco1)N1CCCC1 (stereo unspecified) | 0.607 | 4.49
O=C1NCCN(CC2CC2)C12CCN(Cc1ccco1)CC2 | 24.3 | -8.3
CC(C)c1nccn1-c1cccc(C2CCCN2S(=O)(=O)N(C)C)n1 (stereo unspecified) | 8.78 | 0.999
CC(=O)c1cc(CC(=O)NCc2c(F)cccc2F)cs1 | -0.993 | 4.94
COc1cnc(N2CCC(Oc3ccccc3OC)(C(=O)O)CC2)nc1 | -1.16 | -0.671
Cc1nc(C)c(CC(=O)N2C[C@H]3CC[C@@H]2CN(C(=O)N(C)C)C3)c(=O)[nH]1 | 0.0987 | -13.6
CCS(=O)(=O)N1CCc2ccc(NC(=O)Nc3cccc(SC)c3)cc21 | -4.68 | -22
O=C(Nc1nnc(C2CC2)s1)NC1CCN(Cc2ccccc2)C1 (stereo unspecified) | -0.344 | -174
Cc1nc(-c2cccc(C(=O)O)c2)cc(C2CCN(C(C)C)C2)n1 (stereo unspecified) | -4.63 | 4.12
CCc1nc(CN2CCCN(C(=O)c3cnc[nH]3)CC2)cs1 | -2.77 | -5.89
COc1cc(NC(=O)Cn2ccc3sc(C)cc3c2=O)cc(OC)c1 | -2.26 | 0.557
